Of roughly 8,800 targets only a part is listed; those with a hit were picked by preference. About 0.5% of all pairs of compound and target were hits. A number with no mark means an inactive call.
Tests used:
Assay in all cases: log2 fold change, soluble protein after heating vs DMSO (PISA); higher = thermal stabilisation; K562 lysate, 10 uM; active = over 0.2 and 3.5 SD of the protein, either way, in both replicates (recomputed)
nilotinib = compound: Cc1cn(-c2cc(NC(=O)c3ccc(C)c(Nc4nccc(-c5cccnc5)n4)c3)cc(C(F)(F)F)c2)cn1 [nilotinib]
Method in brief: (§1)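 Values give the log-two fold change in thermal stability against solvent controls, from duplicates. Crude K562 extract at 1 mg/mL protein, made by dounce homogenisation in PBS pH 7.4 with 1 mM MgCl2, was treated with 10 μM compound for 30 min. After 3 min heating across 48°C-58°C, aliquots were pooled, adjusted to 0.5% NP-40 at 4°C and centrifuged at 21,000xg for 90 min. The supernatant was measured by TMTpro 16plex LC-MS/MS with channel sums equalised.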

[1] = compound: Cc1nc(Nc2n[nH]c3c2CN(C(=O)N[C@H](CN(C)C)c2ccccc2)C3(C)C)c2sccc2n1
Method in brief: as §1

dasatinib = compound: Cc1nc(Nc2ncc(C(=O)Nc3c(C)cccc3Cl)s2)cc(N2CCN(CCO)CC2)n1 [dasatinib]
Method in brief: as §1

[2] = compound: Cc1ncc(-c2ccnc(Nc3ccc(S(C)(=O)=O)cc3)n2)n1C(C)C
Method in brief: as §1

[3] = compound: Cn1cc(-c2ccc3c(c2)CCN3C(=O)Cc2cccc(C(F)(F)F)c2)c2c(N)ncnc21
Method in brief: as §1

quisinostat = compound: Cn1cc(CNCC2CCN(c3ncc(C(=O)NO)cn3)CC2)c2ccccc21 [quisinostat]
Method in brief: as §1

tipifarnib = compound: Cn1cncc1[C@@](N)(c1ccc(Cl)cc1)c1ccc2c(c1)c(-c1cccc(Cl)c1)cc(=O)n2C [tipifarnib]
Method in brief: as §1

[4] = compound: NC(=O)Nc1cc(-c2cccc(F)c2)sc1C(=O)N[C@H]1CCCNC1
Method in brief: as §1

[5] = compound: NC(=O)c1cnc(N[C@@H]2CCCC[C@@H]2N)nc1Nc1cccc(-n2nccn2)c1
Method in brief: as §1

[6] = compound: NC1(c2ccc(-c3nc4ccn5c(=O)[nH]nc5c4cc3-c3ccccc3)cc2)CCC1
Method in brief: as §1

[7] = compound: NCC(=O)Nc1ccc(-n2nc(C(F)(F)F)cc2-c2ccc3c(ccc4ccccc43)c2)cc1
Method in brief: as §1

vorinostat = compound: O=C(CCCCCCC(=O)Nc1ccccc1)NO [vorinostat]
Method in brief: as §1

silmitasertib = compound: O=C(O)c1ccc2c(c1)nc(Nc1cccc(Cl)c1)c1ccncc12 [silmitasertib]
Method in brief: as §1

[8] = compound: O=C1NC(=O)C(c2cnc3ccccn23)=C1c1cn2c3c(cc(F)cc13)CN(C(=O)N1CCCCC1)CC2
Method in brief: as §1

entospletinib = compound: c1cn2cc(-c3ccc4cn[nH]c4c3)nc(Nc3ccc(N4CCOCC4)cc3)c2n1 [entospletinib]
Method in brief: as §1

UniProt P22059, sequence (P22059 whole entry, looked up): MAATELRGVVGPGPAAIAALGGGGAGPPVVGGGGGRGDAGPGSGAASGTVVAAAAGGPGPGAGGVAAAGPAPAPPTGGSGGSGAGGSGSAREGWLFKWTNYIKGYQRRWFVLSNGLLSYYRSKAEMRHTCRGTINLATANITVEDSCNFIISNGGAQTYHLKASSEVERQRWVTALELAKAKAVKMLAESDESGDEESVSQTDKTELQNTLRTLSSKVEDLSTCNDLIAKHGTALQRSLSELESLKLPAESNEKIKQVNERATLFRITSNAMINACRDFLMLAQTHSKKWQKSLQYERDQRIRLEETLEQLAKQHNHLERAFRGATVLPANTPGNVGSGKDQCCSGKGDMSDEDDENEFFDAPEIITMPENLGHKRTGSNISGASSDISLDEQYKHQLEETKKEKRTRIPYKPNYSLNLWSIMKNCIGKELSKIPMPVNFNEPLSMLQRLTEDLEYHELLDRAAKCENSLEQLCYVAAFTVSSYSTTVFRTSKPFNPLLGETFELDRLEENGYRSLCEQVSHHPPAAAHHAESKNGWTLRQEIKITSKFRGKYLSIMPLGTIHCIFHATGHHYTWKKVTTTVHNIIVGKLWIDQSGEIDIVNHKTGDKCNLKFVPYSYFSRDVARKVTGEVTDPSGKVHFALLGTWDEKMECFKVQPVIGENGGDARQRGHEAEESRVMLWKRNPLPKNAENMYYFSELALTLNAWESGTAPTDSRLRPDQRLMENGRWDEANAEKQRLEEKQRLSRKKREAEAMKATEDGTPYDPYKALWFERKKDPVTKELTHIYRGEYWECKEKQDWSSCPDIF
UniProt Q15102, sequence (Q15102 whole entry, looked up): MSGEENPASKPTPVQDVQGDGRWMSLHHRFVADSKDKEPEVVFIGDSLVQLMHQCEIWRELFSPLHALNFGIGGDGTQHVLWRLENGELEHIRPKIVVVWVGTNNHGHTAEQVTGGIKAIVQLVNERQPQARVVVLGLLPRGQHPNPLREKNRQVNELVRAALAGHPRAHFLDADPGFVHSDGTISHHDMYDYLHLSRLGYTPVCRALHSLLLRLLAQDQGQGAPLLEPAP
UniProt O76041, sequence (O76041 whole entry, looked up): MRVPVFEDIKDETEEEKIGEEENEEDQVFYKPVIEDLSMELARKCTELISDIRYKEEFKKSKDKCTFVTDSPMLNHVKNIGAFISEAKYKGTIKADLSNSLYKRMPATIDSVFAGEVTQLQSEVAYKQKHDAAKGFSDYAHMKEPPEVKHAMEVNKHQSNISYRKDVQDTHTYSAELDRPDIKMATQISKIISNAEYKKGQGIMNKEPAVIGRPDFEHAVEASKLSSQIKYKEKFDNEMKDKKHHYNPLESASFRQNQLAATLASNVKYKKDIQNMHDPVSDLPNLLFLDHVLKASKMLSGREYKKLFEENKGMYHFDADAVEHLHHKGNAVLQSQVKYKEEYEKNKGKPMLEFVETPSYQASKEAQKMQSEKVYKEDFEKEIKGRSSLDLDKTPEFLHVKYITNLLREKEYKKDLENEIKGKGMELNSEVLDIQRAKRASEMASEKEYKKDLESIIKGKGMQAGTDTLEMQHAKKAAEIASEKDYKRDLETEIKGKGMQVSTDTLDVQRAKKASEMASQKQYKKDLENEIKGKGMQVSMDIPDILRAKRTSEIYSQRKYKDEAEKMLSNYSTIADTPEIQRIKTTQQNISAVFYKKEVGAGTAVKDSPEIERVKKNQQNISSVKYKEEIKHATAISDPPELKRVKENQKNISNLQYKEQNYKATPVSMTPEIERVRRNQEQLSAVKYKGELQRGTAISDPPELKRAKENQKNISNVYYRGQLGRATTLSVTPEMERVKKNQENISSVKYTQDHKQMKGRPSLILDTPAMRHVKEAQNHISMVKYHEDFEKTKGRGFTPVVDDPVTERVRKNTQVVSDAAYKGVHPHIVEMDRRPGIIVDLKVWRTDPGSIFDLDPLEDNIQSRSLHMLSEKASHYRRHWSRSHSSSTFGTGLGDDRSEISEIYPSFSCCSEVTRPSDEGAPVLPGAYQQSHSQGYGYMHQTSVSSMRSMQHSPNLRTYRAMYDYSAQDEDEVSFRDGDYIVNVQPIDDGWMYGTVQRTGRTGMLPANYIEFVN
UniProt Q92621, sequence (Q92621 whole entry, looked up): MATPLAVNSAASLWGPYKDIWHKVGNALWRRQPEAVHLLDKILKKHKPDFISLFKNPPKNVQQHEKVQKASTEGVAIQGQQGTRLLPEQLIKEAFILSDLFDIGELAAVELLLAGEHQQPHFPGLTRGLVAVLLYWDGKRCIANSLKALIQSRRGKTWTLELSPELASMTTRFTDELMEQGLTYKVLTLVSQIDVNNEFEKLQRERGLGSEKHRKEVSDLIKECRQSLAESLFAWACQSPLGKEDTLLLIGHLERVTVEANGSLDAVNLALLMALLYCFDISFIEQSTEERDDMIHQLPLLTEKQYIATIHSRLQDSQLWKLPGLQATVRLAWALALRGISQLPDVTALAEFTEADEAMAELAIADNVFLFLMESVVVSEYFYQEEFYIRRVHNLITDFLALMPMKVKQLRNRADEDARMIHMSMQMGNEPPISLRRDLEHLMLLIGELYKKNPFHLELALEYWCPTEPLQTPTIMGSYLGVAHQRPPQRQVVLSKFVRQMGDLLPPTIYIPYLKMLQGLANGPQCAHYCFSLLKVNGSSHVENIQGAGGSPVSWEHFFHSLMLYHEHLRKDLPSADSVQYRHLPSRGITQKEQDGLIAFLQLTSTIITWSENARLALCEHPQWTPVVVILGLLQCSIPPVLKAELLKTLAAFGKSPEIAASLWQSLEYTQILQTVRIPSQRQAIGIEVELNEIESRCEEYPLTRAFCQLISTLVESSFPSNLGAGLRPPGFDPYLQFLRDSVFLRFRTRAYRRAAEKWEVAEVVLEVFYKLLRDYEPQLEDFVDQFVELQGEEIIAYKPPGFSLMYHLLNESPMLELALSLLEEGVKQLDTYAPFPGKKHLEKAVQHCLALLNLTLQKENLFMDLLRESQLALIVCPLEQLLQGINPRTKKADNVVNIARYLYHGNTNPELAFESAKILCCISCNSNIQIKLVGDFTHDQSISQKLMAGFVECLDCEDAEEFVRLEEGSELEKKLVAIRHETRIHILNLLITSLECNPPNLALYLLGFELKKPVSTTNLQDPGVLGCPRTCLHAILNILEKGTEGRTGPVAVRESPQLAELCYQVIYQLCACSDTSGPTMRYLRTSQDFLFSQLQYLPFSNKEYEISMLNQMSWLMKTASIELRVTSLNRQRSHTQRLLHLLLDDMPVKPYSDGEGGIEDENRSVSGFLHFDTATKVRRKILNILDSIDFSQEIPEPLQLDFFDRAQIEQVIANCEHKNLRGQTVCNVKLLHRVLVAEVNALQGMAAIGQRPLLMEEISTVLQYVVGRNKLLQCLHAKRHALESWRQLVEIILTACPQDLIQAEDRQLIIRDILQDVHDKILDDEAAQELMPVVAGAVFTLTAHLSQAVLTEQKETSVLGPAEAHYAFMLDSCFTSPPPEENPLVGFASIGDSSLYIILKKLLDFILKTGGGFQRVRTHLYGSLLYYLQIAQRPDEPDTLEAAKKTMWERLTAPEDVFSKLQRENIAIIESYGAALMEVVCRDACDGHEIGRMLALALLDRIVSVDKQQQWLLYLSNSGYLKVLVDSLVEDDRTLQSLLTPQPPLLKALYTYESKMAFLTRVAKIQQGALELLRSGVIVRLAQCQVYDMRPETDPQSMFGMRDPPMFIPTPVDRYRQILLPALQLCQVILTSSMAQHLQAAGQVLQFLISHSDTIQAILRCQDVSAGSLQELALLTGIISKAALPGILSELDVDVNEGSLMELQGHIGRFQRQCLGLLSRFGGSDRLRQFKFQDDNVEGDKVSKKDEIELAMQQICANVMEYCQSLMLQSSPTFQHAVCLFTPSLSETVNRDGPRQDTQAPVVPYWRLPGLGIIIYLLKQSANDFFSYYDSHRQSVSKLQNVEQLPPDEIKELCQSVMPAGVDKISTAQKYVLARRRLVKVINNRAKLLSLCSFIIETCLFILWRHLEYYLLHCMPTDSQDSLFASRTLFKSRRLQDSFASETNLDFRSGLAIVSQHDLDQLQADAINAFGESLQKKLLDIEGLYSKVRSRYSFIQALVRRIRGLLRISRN
UniProt Q9H857, sequence (Q9H857 whole entry, looked up): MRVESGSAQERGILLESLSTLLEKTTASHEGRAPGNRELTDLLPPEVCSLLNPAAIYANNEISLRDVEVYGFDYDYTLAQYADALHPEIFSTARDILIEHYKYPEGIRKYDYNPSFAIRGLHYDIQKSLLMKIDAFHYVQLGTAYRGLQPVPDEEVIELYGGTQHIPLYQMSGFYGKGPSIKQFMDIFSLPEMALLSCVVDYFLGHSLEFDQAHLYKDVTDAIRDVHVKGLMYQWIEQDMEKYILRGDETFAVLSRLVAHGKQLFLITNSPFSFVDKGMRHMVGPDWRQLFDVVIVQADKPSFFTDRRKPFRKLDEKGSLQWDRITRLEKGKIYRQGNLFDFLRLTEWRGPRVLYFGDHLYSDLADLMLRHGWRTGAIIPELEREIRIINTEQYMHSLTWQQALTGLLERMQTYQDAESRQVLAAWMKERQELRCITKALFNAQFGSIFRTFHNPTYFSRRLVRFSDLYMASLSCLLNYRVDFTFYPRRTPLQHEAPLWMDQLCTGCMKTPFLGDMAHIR
UniProt P04181, sequence (P04181 whole entry, looked up): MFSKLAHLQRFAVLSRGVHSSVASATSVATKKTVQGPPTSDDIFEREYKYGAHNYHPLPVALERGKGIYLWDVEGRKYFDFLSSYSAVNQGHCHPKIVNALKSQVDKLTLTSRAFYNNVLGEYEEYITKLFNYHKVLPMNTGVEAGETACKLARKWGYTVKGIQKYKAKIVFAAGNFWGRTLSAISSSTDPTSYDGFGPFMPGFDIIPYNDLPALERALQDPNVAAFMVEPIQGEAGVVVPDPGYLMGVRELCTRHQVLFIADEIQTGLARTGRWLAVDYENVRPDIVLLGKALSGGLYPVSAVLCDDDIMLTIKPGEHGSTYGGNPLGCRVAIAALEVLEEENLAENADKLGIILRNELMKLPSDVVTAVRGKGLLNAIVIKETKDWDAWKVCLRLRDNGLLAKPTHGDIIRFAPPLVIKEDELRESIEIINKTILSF

Target	log2 fold change (nilotinib)	log2 fold change [1]	log2 fold change (dasatinib)	log2 fold change [2]	log2 fold change [3]	log2 fold change (quisinostat)	log2 fold change (tipifarnib)	log2 fold change [4]	log2 fold change [5]	log2 fold change [6]	log2 fold change [7]	log2 fold change (vorinostat)	log2 fold change (silmitasertib)	log2 fold change [8]	log2 fold change (entospletinib)
NUP205 (UniProt Q92621)	-0.014	0.004	-0.04	0.008	0.04	-0.041	-0.027	0.052	0.047	-0.012	0.003	-0.335 (active)	0.037	0.001	0.005
PAFAH1B3 (UniProt Q15102)	0.005	0.036	-0.057	-0.026	0.03	0.01	-0.01	-0.009	0.031	0.021	-0.013	-0.179	0.041	0.003	-0.052
NTMT1 (UniProt Q9BV86)	-0.033	-0.026	-0.053	0.002	0.047	-0.051	0.012	0.07	-0.049	-0.002	0.008	-0.366 (active)	0.026	0.01	0.049
NSL1 (UniProt Q96IY1)	-0.018	0.005	-0.01	-0.014	0	-0.009	0.024	-0.003	0.01	-0.007	-0.012	-0.528 (active)	-0.022	-0.005	0.03
MRPS18A isoform 2 (UniProt Q9NVS2)	0.031	-0.022	-0.054	-0.033	0.006	-0.012	-0.026	0.036	0.014	-0.065	0.008	0.021	0.048	0.019	-0.052
NT5DC2 isoform 2 (UniProt Q9H857)	0.025	-0.041	0.067	0.029	-0.027	-0.002	-0.027	-0.002	0.06	-0.011	0.013	-0.272 (active)	-0.019	0	-0.013
PAK4 (UniProt O96013)	-0.015	0.71 (active)	0.141	0.264	-0.081	-0.269	-0.016	0.9 (active)	0.473	0.257	-0.003	-0.458	-0.038	0.028	0.05
NF1 (UniProt P21359)	-0.021	0.053	0.007	-0.039	0.024	-0.059	0.018	0.041	0.016	-0.016	0.03	-0.634 (active)	0.037	0.01	0.025
OAT (UniProt P04181)	0.012	-0.038	-0.033	0.003	-0.012	-0.002	0.024	-0.01	0.019	-0.018	0.053	0.168	-0.006	0.042	0.029
MRPL58 (UniProt Q14197)	-0.022	0.045	-0.008	-0.012	0.021	0.017	0.003	0.055	0.025	-0.032	0.02	-0.053	-0.008	0.038	0.041
OGT (UniProt O15294)	0.018	0.01	-0.027	-0.002	0.041	-0.067	-0.012	0.026	0.009	-0.023	0.002	-0.42 (active)	0.035	0.045	0.021
PAGE2B (UniProt Q5JRK9)	0.036	-0.007	0.032	0.062	-0.016	0.001	0.026	0.041	-0.018	0.164	0.057	0.474 (active)	-0.001	0.02	0.017
NCAPD2 (UniProt Q15021)	0.006	0.01	-0.037	-0.001	0.031	-0.064	-0.019	0.044	0.003	-0.009	-0.01	-0.332 (active)	0.01	-0.005	-0.001
NUP98 (UniProt P52948)	-0.041	-0.017	-0.053	-0.008	0.031	-0.049	-0.12	0.055	-0.002	0.003	0.021	-0.231 (active)	0.001	0.001	-0.012
MRPL53 (UniProt Q96EL3)	-0.04	0.026	-0.018	0.015	0.06	0.02	-0.034	-0.041	-0.006	0.031	-0.052	-0.119	0.042	-0.024	0.033
NEK9 (UniProt Q8TD19)	-0.024	0.13	-0.002	0.007	0.001	-0.042	-0.018	0.033	0.003	-0.026	-0.03	-0.45 (active)	0.052	-0.013	0.013
NEBL isoform 2 (UniProt O76041)	-0.022	-0.001	-0.029	0.015	-0.072	0.012	-0.021	-0.017	-0.027	-0.007	-0.019	0.146	-0.019	-0.016	-0.01
OTC (UniProt P00480)	-0.105	-0.023	-0.347	-0.159	0.106	-0.492	0.054	-0.055	0.071	-0.075	0.097	0.087	-0.029	-0.157	-0.028
OSBP (UniProt P22059)	-0.073	0.005	-0.221 (active)	-0.015	-0.011	0	0.042	0.012	0.031	0.04	0.041	0.108	-0.121	-0.015	-0.1
OPA1 isoform 2 (UniProt O60313)	0.026	-0.008	-0.07	0.007	0.018	0.055	-0.035	0.025	0.016	-0.012	0.002	0.014	0.027	0.009	-0.004
NARS2 (UniProt Q96I59)	0.019	-0.027	-0.046	-0.014	0.026	-0.023	0.007	0.051	0.037	-0.037	0.063	-0.344 (active)	0.05	-0.029	-0.079
